The values that follow come from PubChem BioAssay (Tox21).

Experiment [1] can be described thus: qHTS assay to identify small molecule antagonists of the androgen receptor (AR) signaling pathway using the MDA cell line in the presence of 0.5 nM R1881 - cell viability counter screen (AID 1259242). Further: nearly all actives have a fitted effect of over 45% in size. Further: potency means the concentration at half of the fitted maximal effect. An outline of the steps: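 Viability of MDA-kb2 cells was multiplexed with the luciferase AR readout; after 16 hr with compounds and R1881 at 0.5 nM final, CellTiter-Fluor fluorescence was recorded.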

For experiment [2], the target named is Estrogen receptor (Homo sapiens) (UniProt P03372). Description: qHTS assay to identify small molecule antagonists of the estrogen receptor alpha (ER-alpha) signaling pathway using the BG1 cell line in the presence of 0.1 nM 17-beta-estradiol (AID 1259244). Further: nearly all actives have a fitted effect of over 50% in size. Further: potency means the concentration at half of the fitted maximal effect. An outline of the steps:
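Estradiol at 0.1 nM (final) stimulates the endogenous ER-alpha of VM7Luc4E2 cells carrying an ERE-driven luciferase; compounds are co-incubated 22 h at 37C and luciferase output quantified by luminescence.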
(In general: In qHTS, concentration-response curves come from the screen itself.)

A short description of experiment [3]: qHTS assay to identify small molecule HDAC inhibitors (AID 1259364).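 Further: wild-type HCT-116 cells with endogenous class I/II HDAC activity; top concentration of the series differs between compounds; nearly all actives have a fitted effect of over 45% in size.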 An outline of the steps:
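Read-out: luminescence of HDAC-Glo I/II reagent, 30 min RT, reflecting class I/II deacetylase activity in whole HCT-116 cells pre-exposed 2 h to DMSO-dissolved compounds.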

A short description of experiment [4]: qHTS assay to identify small molecule HDAC inhibitors - cell viability counter screen (AID 1259365). Further: series mostly up to about 92 µM; nearly all actives have a fitted effect of over 50% in size. The procedure, abridged:
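Cytotoxicity was gauged in wild-type HCT-116 cells after a brief 2hr treatment with DMSO-dissolved compounds at 37C and 5% CO2, using CellTiter-Glo luminescence developed for 30min at room temperature.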

Experiment [5] is described as follows: qHTS assay to identify small molecule agonists of the sonic hedgehog signaling (Shh) pathway - cell viability counter screen (AID 1259366). Further: nearly all actives have a fitted effect of over 50% in size. Further: potency means the concentration at half of the fitted maximal effect. The procedure, abridged: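 Stable Gli1-Luc NIH/3T3 clone, 2,000 cells/well. Compound exposure 24hr at 37C. Read-out: CellTiter-Fluor fluorescence.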
The nature of experiment [6]: qHTS assay to identify small molecule agonists of the sonic hedgehog signaling (Shh) pathway (AID 1259368; calls by dose curve;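 further: NIH/3T3-derived 3T3Gli1-Luc cells carrying a stable Gli1-driven firefly luciferase reporter; series mostly up to about 92 µM; nearly all actives have a fitted effect of over 15% in size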). The procedure, abridged:
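A Gli1 transcriptional response element controlled firefly luciferase in 3T3Gli1-Luc cells. Compounds and a positive control were added 4 hr after plating, and cells were incubated a further 24 hr at 37 C before luminescence detection.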

The nature of experiment [7]: qHTS assay to identify small molecule antagonists of the sonic hedgehog signaling (Shh) pathway (AID 1259369; calls by dose curve; further: nearly all actives have a fitted effect of over 45% in size; further: potency means the concentration at half of the fitted maximal effect). The procedure, abridged: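 For antagonist detection, the reporter line received test compounds together with conditioned medium, incubated 24hr at 37 C, 5% CO2, then luminescence was recorded following 30min room-temperature luciferase reagent incubation.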

Experiment [8] in a line: qHTS assay to identify small molecule agonists of the estrogen receptor beta (ER-beta) signaling pathway - cell viability counter screen (AID 1259380). Further: nearly all actives have a fitted effect of over 30% in size. Further: potency means the concentration at half of the fitted maximal effect. An outline of the steps:
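CellTiter-Glo read, 30 min RT, same wells as bla assay; cells ER-beta-UAS-bla HEK293T; 16 hr compound, 37C; medium 2% charcoal-stripped FBS.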

A short description of experiment [9]: qHTS assay to identify small molecule agonists or antagonists of the thyroid stimulating hormone receptor (TSHR) signaling pathway - wild type cell line counter screen (AID 1259384; calls by dose curve). An outline of the steps: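 Counter screen in untransfected Hek293: compounds (15-point titration, triplicate) plus phosphodiesterase inhibitor Ro20-1724 added after 18 h plating; 30 min RT. Intracellular cAMP via competitive d2/cryptate immunoassay, 1 h incubation.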

The target in experiment [10] is Thyrotropin receptor (Homo sapiens) (UniProt P16473). Description: qHTS assay to identify small molecule antagonists of the thyroid stimulating hormone receptor (TSHR) signaling pathway (AID 1259385; calls by dose curve; further: nearly all actives have a fitted effect of over 20% in size). The procedure, abridged:
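Antagonist mode: compound-treated TSHR-expressing HEK293 cells were stimulated with 1.5 ng/mL TSH (final) in presence of Ro20-1724 for 30 min at RT. HTRF cAMP detection after 1 h; each compound tested at 15 concentrations, triplicate.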

A short description of experiment [11]: qHTS assay to identify small molecule antagonists of the sonic hedgehog signaling (Shh) pathway - cell viability counter screen (AID 1259367). Further: nearly all actives have a fitted effect of over 55% in size. Further: potency means the concentration at half of the fitted maximal effect. An outline of the steps: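 Using CellTiter-Fluor, viability of Gli1-Luc reporter 3T3 cells is read by fluorescence in the wells used for the Shh luciferase assay. Treatment lasts 23 hr with conditioned medium, then reagent 1 hr at 37C.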

The nature of experiment [12]: qHTS assay to identify small molecule agonists of the androgen receptor (AR) signaling pathway in the presence of an antagonist - cell viability counter screen (AID 1259379). Further: nearly all actives have a fitted effect of over 25% in size. Further: potency means the concentration at half of the fitted maximal effect. An outline of the steps: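 Seed MDA-kb2 at 3,000 cells/well; incubate 5 hr, 37C, 0% CO2. Add nilutamide to 3.0uM final, then pin compounds at 15 concentrations. Incubate 16 hr. Add CellTiter-Fluor at 15 hr, read fluorescence after 1 hr.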

A short description of experiment [13]: qHTS assay to identify small molecule antagonists of the estrogen receptor beta (ER-beta) signaling pathway - cell viability counter screen (AID 1259382). Further: nearly all actives have a fitted effect of over 55% in size. Further: potency means the concentration at half of the fitted maximal effect. The procedure, abridged: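 In this multiplexed counter screen, cells were seeded at 2,000 per well in medium with 2% charcoal-stripped FBS and incubated 6 hr before compound and 1nM final E2 were added. Sixteen hours later, ATP-based luminescence reported viability.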

In experiment [14] the target is Estrogen receptor (Homo sapiens) (UniProt P03372). Description: qHTS assay to identify small molecule agonists of the estrogen receptor alpha (ER-alpha) signaling pathway in the presence of an antagonist (AID 1259383; calls by dose curve; further: top concentration of the series differs between compounds; nearly all actives have a fitted effect of over 15% in size). The procedure, abridged: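 Stably transfected VM7Luc4E2 reporter cells, kept 5 days in charcoal-stripped serum, received ICI-182,780 at 10.0nM final before compound addition. Following 22hr incubation at 37C and 5% CO2, luciferase signal was read by luminescence.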

Experiment [15] can be described thus: qHTS assay to identify small molecule agonists of the estrogen receptor alpha (ER-alpha) signaling pathway in the presence of an antagonist - cell viability counter screen (AID 1259386).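 Further: series mostly up to about 92 µM; cells exposed to compounds for 22 h at 37 °C before the viability read; nearly all actives have a fitted effect of over 30% in size.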 An outline of the steps:
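Viability counter screen using VM7Luc4E2 (full-length ER-alpha, four ERE-luciferase). The cells were treated with compounds alongside ICI-182,780 10.0nM for 22hr, and live-cell protease fluorescence was quantified with CellTiter-Fluor.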

Experiment [16] concerns the target Androgen receptor (Homo sapiens) (UniProt P10275). Description: qHTS assay to identify small molecule agonists of the androgen receptor (AR) signaling pathway in the presence of an antagonist (AID 1259381; calls by dose curve; further: nearly all actives have a fitted effect of over 15% in size). An outline of the steps:
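Test compounds at 15 concentrations were incubated for 16hr with MDA-kb2 reporter cells in presence of 3.0uM nilutamide (final). Signal: ONE-Glo luciferase luminescence.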

Experiment [17] deals with Estrogen receptor beta (Homo sapiens) (UniProt Q92731). Description: qHTS assay to identify small molecule agonists of the estrogen receptor beta (ER-beta) signaling pathway (AID 1259377; active means well fitted activation curve with a large enough effect in the signal ratio in the repeat runs, not every such curve was filed as active; the % refers to the signal ratio). The procedure, abridged:
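Measured by fluorescence intensity from a B/G FRET beta-lactamase substrate (2 h, room temperature) in ER-beta-UAS-bla HEK293T cells treated with DMSO-dissolved compounds for 16 hr at 37C and 5% CO2.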

Experiment [18] has the same target. Description: qHTS assay to identify small molecule antagonists of the estrogen receptor beta (ER-beta) signaling pathway (AID 1259378; active means well fitted inhibition curve with a large enough effect in the signal ratio in the repeat runs, not every such curve was filed as active; the % refers to the signal ratio). The procedure, abridged: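 Antagonist mode: compounds added to beta-lactamase reporter HEK293T ER-beta-UAS cells stimulated with E2 (1nM final), 16 hr at 37C. LiveBLAzer B/G FRET substrate, 2 hours room temperature, fluorescence read-out.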

Records with an inconclusive call do not appear. The source made the active and inactive calls. Unless noted, the call rests on the fitted dose curve; in most records, active means well fitted curve in the direction sought with a large enough effect in the repeat runs; inconclusive means weak or mixed curves; inactive means no such curve, though single readings can be large; an effect the other way counts as inactive or inconclusive.

Sequence of Estrogen receptor (Homo sapiens) (P03372 whole entry, looked up): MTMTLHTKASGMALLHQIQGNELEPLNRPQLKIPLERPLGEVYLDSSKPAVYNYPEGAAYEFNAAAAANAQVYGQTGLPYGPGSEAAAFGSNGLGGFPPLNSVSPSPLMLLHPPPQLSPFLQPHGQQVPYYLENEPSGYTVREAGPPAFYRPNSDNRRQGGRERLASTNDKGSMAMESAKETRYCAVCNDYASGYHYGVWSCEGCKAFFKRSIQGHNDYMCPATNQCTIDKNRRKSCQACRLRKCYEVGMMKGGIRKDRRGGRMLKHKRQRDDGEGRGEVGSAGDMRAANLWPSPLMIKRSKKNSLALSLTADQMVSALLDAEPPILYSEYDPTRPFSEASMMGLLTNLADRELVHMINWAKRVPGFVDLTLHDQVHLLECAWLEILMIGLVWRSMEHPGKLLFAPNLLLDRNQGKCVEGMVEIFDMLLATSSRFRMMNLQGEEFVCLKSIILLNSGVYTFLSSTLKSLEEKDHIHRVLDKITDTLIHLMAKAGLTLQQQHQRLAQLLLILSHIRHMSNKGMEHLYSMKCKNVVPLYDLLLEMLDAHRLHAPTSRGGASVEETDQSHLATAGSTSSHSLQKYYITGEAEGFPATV
Sequence of Thyrotropin receptor (Homo sapiens) (P16473 whole entry, looked up): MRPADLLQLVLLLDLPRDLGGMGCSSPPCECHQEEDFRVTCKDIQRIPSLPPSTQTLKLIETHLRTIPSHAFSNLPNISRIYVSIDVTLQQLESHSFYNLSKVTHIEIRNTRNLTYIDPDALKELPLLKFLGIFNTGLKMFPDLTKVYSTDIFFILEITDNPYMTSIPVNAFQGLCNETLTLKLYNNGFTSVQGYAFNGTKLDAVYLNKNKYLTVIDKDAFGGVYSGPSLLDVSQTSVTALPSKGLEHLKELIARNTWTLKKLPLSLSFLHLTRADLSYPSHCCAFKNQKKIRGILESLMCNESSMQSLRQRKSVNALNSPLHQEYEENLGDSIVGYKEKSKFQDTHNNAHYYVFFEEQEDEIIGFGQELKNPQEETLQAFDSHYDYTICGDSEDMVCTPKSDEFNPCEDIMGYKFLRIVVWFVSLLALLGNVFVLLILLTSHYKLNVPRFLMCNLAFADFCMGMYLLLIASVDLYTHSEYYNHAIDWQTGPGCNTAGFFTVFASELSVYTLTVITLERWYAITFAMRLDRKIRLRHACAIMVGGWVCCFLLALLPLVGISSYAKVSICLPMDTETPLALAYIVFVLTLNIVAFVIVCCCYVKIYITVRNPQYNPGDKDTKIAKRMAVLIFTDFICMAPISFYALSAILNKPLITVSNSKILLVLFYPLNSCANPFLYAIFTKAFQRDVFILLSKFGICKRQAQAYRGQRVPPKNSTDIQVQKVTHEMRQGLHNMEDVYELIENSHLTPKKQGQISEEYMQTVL
Sequence of Estrogen receptor beta (Homo sapiens) (Q92731 whole entry, looked up): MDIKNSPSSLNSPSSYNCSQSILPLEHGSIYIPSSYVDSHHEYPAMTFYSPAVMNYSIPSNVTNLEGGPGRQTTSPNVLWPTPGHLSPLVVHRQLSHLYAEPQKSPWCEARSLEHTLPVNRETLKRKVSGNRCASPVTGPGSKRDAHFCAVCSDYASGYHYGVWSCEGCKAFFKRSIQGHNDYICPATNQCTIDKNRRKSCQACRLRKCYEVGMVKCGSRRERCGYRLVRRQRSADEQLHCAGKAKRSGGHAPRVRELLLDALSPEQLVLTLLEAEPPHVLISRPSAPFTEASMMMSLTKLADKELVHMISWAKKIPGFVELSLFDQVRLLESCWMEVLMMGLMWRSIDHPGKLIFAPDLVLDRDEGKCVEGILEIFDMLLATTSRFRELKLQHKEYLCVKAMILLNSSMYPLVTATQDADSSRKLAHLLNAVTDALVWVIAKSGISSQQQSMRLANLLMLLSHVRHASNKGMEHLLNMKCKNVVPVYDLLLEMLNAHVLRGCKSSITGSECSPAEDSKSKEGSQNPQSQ
Sequence of Androgen receptor (Homo sapiens) (P10275 whole entry, looked up): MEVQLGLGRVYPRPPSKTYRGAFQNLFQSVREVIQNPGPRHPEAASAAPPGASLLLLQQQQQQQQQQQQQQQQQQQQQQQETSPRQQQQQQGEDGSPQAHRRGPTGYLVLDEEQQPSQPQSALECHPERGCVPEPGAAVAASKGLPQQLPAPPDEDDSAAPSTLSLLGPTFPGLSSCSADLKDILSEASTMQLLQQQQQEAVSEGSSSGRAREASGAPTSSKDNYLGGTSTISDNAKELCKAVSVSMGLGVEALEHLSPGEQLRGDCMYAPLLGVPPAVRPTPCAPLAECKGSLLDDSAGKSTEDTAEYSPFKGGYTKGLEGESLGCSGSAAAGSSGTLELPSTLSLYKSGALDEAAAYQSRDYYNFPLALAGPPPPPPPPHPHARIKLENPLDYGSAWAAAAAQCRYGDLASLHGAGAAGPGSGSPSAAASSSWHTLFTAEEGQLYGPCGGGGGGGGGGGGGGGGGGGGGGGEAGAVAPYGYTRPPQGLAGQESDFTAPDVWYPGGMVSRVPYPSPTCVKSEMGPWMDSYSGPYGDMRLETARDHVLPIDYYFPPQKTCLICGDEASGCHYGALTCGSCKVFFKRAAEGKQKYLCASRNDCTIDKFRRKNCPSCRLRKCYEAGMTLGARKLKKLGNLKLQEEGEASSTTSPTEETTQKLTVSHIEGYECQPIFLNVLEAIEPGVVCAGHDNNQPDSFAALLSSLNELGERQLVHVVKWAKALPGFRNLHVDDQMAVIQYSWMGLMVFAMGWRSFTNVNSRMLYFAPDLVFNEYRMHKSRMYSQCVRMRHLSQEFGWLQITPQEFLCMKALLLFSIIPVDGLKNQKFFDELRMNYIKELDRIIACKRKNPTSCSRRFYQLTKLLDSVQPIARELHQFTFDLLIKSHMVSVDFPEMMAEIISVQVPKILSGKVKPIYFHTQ

For the compound `COc1ccc2sc(C(=O)Nc3nnn[nH]3)c(OC(C)C)c2c1`, the Potency result in experiment [1], in experiment [3], in experiment [4], in experiment [6] and in experiment [10] was “inactive” in each case. Besides, the Potency in [2] is 30.5 µM (active); in experiment [5] it was 27.2 µM (active); in experiment [7], 6.83 µM (active); in experiment [8], 6.83 µM (active). Moreover, the compound was called inactive in experiment [9].
With `COc1cccc(CCc2ccccc2OCC(CN(C)C)OC(=O)CCC(=O)O)c1` (stereo unspecified), the Potency entry in [1], in experiment [2], in experiment [3], in experiment [4], in [11] and in [6] was “inactive” throughout. The Potency result in experiment [12], in experiment [14], in experiment [10] and in experiment [15] was “inactive” in each case. Moreover, the figures for the Potency in [7], in [8] and in [13] were 16.8 µM (active), 23.7 µM (active) and 21.1 µM (active), respectively. The compound was classed as inactive in experiment [9].
For `Cc1ccc(CCn2c3c(c4cc(Cl)ccc42)CN(C)CC3)cn1`, the Potency result in [1], in [2], in [3], in [4], in [6] and in experiment [12] was “inactive” in each case. Further, the Potency result in experiment [16], in experiment [10] and in experiment [15] was “inactive” each time. Also, the Potency in experiment [8] and in experiment [13] was 26.6 µM (active) throughout. Also, the call in experiment [9] was inactive.
As to `CCCCOC(=O)C(C)CC` (stereo unspecified), the Potency entry in [1], in experiment [2], in experiment [3], in experiment [4], in experiment [5] and in experiment [11] was “inactive” in each case. In addition, the Potency result in [6], in experiment [17], in [18], in experiment [12], in experiment [8] and in experiment [13] was “inactive” in each case. Also, the Potency result in experiment [14], in experiment [10] and in experiment [15] was “inactive” in each case. For the same compound, the outcome in [9] was inactive.
`ClC/C=C\CCl`: the Potency result in experiment [1], in experiment [2], in experiment [3], in experiment [4], in [5] and in experiment [6] was “inactive” in each case. The Potency entry in [7], in [12], in [8], in experiment [13], in experiment [14] and in experiment [10] was “inactive” each time. The result in [9] was inactive.
As to `CC(C)=CC1CC(C)CCO1` (stereo unspecified), the Potency result in [1], in experiment [2], in [3], in experiment [4], in [5] and in [6] was “inactive” throughout. Further, the Potency entry in experiment [7], in experiment [17], in experiment [18], in experiment [12], in experiment [8] and in experiment [13] was “inactive” each time. For the same compound, the Potency result in experiment [14], in [10] and in experiment [15] was “inactive” each time. The result in experiment [9] was inactive.
As to `CC(COC(=O)c1ccccc1)OC(=O)c1ccccc1` (stereo unspecified), the Potency result in experiment [1], in [2], in experiment [3], in experiment [4], in [5] and in experiment [6] was “inactive” in each case. Further, the Potency result in [12], in experiment [8], in [13], in experiment [10] and in experiment [15] was “inactive” in each case. Further, in [9], the compound was classed as inactive.
Turning to `COc1ccc(C#N)cc1`, the Potency entry in experiment [1], in [2], in experiment [3], in experiment [4], in experiment [5] and in [11] was “inactive” each time. The Potency result in experiment [6], in experiment [7], in experiment [12], in [13], in experiment [14] and in experiment [10] was “inactive” throughout. In [15], the Potency entry is “inactive”. In addition, the result in experiment [9] was inactive.
Consider `CCCCCCCCCCCCCC[n+]1ccccc1`, for which the Potency in [1] was 24.3 µM (active); in [2] it was 2.17 µM (active); in experiment [5], 61.1 µM (active); in experiment [11], 61.1 µM (active); in [7] it was 0.0049 µM (active); in experiment [12] it was 3.06 µM (active). Further, the Potency in experiment [8] was 30.6 µM (active); in experiment [13], 61.1 µM (active). Moreover, the Potency result in experiment [3], in [4], in experiment [6], in experiment [14] and in [10] was “inactive” in each case. For the same compound, in experiment [9], the call was inactive.
